Consider 7 compounds from PubChem BioAssay (Tox21).

The nature of test [1]: qHTS assay to identify small molecule antagonists of the thyroid receptor (TR) signaling pathway - cell viability counter screen (AID 743064). Further: nearly all actives have a fitted effect of over 50% in size. Further: potency means the concentration at half of the fitted maximal effect. A digest of the protocol: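 GH3.TRE-Luc cells, 4 h pre-plating; cpd + T3 1 nM final; 37 °C 23.5 h; CellTiter-Fluor 30 min; fluorescence read.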
A short description of test [2]: qHTS assay to identify small molecule antagonists of the thyroid receptor (TR) signaling pathway (AID 743065). Further: nearly all actives have a fitted effect of over 55% in size. Further: potency means the concentration at half of the fitted maximal effect. A digest of the protocol:
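GH3.TRE-Luc rat pituitary cells carrying two TR response elements driving luciferase were plated for 4 h, given compound plus 1 nM T3 (final), and incubated 23.5 h at 37 C. ONE-Glo luminescence measured reporter inhibition; CellTiter-Fluor fluorescence tracked cytotoxicity.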

Test [3] has as its system thyroid hormone receptor (rat, GH3 cells). As to the kind of experiment: qHTS assay to identify small molecule agonists of the thyroid receptor (TR) signaling pathway (AID 743066; calls by dose curve).
Test [4] concerns the target Estrogen receptor (Homo sapiens) (UniProt P03372). Description: qHTS assay to identify small molecule antagonists of the estrogen receptor alpha (ER-alpha) signaling pathway (AID 743069; active means well fitted curve in the direction sought with a large enough effect in the signal ratio in the repeat runs, not every such curve was filed as active; inconclusive means weak or mixed curves, or effect the other way; inactive means no such curve, though single readings can be large or run the other way; the % refers to the signal ratio). A digest of the protocol: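 A 17beta-estradiol challenge was applied right after compound transfer to ER-alpha-UAS-bla HEK293 cells previously kept in charcoal-stripped serum. Plates stood 18 hr at 37C and 5% CO2; fluorescence was read following 2 hr FRET substrate loading at room temperature.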

The nature of test [5]: qHTS assay to identify small molecule antagonists of the estrogen receptor alpha (ER-alpha) signaling pathway - cell viability counter screen (AID 743074; calls by dose curve;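 further: HEK293 cells carrying ER-alpha-UAS-bla reporter stimulated with 17beta-estradiol; nearly all actives have a fitted effect of over 45% in size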).
Test [6] has as its target Estrogen receptor (Homo sapiens) (UniProt P03372). Description: qHTS assay to identify small molecule agonists of the estrogen receptor alpha (ER-alpha) signaling pathway (AID 743075; calls by dose curve;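 further: HEK293 GripTite cells with ER-alpha and UAS-driven beta-lactamase reporter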; further: potency means the concentration at half of the fitted maximal effect).
Test [7] has the same target. Description: qHTS assay to identify small molecule agonists of the estrogen receptor alpha (ER-alpha) signaling pathway using the BG1 cell line (AID 743079). Further: nearly all actives have a fitted effect of over 20% in size. To be noted: BG1Luc4E2 cells, ERE-luciferase agonist, 22 h; activation: at 70.3 µM (top of the series).
The nature of test [8]: qHTS assay to identify small molecule antagonists of the estrogen receptor alpha (ER-alpha) signaling pathway using the BG1 cell line - cell viability counter screen (AID 743081).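 Further: compound given together with 17beta-estradiol as the ER stimulus; nearly all actives have a fitted effect of over 45% in size.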
The target of a further test is Aromatase (Homo sapiens) (UniProt P11511). As to the kind of experiment: qHTS assay to identify aromatase inhibitors (AID 743083). Further: nearly all actives have a fitted effect of over 55% in size.
Chain of Aromatase (Homo sapiens) (P11511 whole entry, looked up): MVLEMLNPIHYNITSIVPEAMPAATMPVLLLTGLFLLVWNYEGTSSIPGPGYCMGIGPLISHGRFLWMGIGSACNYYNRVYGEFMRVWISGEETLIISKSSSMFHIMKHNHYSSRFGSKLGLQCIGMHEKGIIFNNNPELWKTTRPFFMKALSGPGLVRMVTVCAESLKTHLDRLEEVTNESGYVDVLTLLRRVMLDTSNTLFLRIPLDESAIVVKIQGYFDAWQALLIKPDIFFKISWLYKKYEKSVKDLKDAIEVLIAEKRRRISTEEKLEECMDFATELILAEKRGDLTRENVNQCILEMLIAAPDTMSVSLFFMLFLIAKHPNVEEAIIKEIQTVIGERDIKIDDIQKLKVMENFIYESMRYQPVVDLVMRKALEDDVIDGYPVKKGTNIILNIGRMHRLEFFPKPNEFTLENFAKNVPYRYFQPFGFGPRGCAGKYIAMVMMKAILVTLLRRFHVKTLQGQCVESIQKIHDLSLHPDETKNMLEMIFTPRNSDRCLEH
Test [9] can be described thus: qHTS assay to identify aromatase inhibitors - cell viability counter screen (AID 743084).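 Further: cells stimulated with testosterone during compound exposure; nearly all actives have a fitted effect of over 55% in size.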
The target in test [10] is Aryl hydrocarbon receptor (Homo sapiens) (UniProt P35869). As to the kind of experiment: qHTS assay to identify small molecule that activate the aryl hydrocarbon receptor (AhR) signaling pathway (AID 743085).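 Further: HG2L7.5c1 human HepG2 liver cells with stably integrated DRE-driven firefly reporter; nearly all actives have a fitted effect of over 15% in size.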 A digest of the protocol:
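Luminescence read-out: ONE-Glo reagent, 30 min at room temperature, in HG2L7.5c1 HepG2 reporter cells treated 24 h at 37C. Viability was measured beforehand by CellTiter-Fluor fluorescence after 30 min at 37C.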

A short description of test [11]: qHTS assay to identify small molecule that activate the aryl hydrocarbon receptor (AhR) signaling pathway - cell viability counter screen (AID 743086).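 Further: HepG2 liver cells carrying the AhR DRE luciferase reporter; nearly all actives have a fitted effect of over 45% in size.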 The procedure, abridged:
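HepG2-AhR-luc (HG2L7.5c1) cells, 4000/well, were preincubated 5 h at 37C, exposed to compound in qHTS format for 24 hr at 37C, then given CellTiter-Fluor for 30 min; viability was read as fluorescence in the reporter wells.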

For test [12], the target named is Peroxisome proliferator-activated receptor gamma (Homo sapiens) (UniProt P37231). As to the kind of experiment: qHTS assay to identify small molecule agonists of the peroxisome proliferator-activated receptor gamma (PPARg) signaling pathway (AID 743094; active means well fitted activation curve with a large enough effect in the signal ratio in the repeat runs, not every such curve was filed as active; inconclusive means weak or mixed curves, or effect the other way; inactive means no such curve, though single readings can be large or run the other way; the % refers to the signal ratio; further: potency means the concentration at half of the fitted maximal effect). A digest of the protocol: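 Reporter activation was scored by fluorescence of cleaved LiveBLAzer B/G substrate (1 h, room temperature) in PPARg-bla HEK293H cells previously treated 17 h at 37C with DMSO-dissolved compounds.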
Chain of Peroxisome proliferator-activated receptor gamma (Homo sapiens) (P37231 whole entry, looked up): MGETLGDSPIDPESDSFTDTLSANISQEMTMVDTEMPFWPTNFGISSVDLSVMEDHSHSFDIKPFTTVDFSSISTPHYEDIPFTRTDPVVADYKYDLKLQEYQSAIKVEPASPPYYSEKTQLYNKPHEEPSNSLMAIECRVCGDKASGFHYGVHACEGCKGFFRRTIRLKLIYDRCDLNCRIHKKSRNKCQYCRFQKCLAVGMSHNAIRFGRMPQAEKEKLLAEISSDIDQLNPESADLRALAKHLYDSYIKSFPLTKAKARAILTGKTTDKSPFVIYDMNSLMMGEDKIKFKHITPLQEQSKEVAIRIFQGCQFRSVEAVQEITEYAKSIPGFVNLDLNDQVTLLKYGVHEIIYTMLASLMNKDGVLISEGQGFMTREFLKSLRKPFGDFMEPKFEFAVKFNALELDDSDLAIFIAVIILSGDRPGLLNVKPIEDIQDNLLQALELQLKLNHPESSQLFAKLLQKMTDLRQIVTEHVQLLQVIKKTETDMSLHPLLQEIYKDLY

Test [13] in a line: qHTS assay to identify small molecule antagonists of the peroxisome proliferator-activated receptor gamma (PPARg) signaling pathway - cell viability counter screen (AID 743194). Further: nearly all actives have a fitted effect of over 55% in size. The procedure, abridged:
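PPARg-UAS-bla HEK293H cells were plated, rested 5 h at 37 C, then treated with compounds plus rosiglitazone (50 nM final) for 17 h at 37 C; viability was then read by CellTiter-Glo luminescence after 30 min at room temperature.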

Test [14] can be described thus: qHTS assay for small molecule agonists of the antioxidant response element (ARE) signaling pathway (AID 743202; active means well fitted activation curve with a large enough effect in the signal ratio in the repeat runs, not every such curve was filed as active; inconclusive means weak or mixed curves, or effect the other way; inactive means no such curve, though single readings can be large or run the other way; the % refers to the signal ratio; further: potency means the concentration at half of the fitted maximal effect). The procedure, abridged:
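Following a 16 h, 37 C exposure of reporter HepG2 cells (ARE-driven beta-lactamase, 2,000 cells/well) to compounds, FRET substrate was applied for 2 h at room temperature and fluorescence intensity recorded.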

The nature of test [15]: qHTS assay for small molecule agonists of the antioxidant response element (ARE) signaling pathway - cell viability counter screen (AID 743203; calls by dose curve; further: nearly all actives have a fitted effect of over 55% in size). The procedure, abridged:
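Viability counter screen: stably transfected ARE-bla HepG2 line, 16 hrs compound exposure at 37C/5% CO2, ATP-based CellTiter-Glo luminescence measured in the reporter wells.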

The nature of test [16]: qHTS assay for small molecule activators of the heat shock response signaling pathway - cell viability counter screen (AID 743209). Further: nearly all actives have a fitted effect of over 50% in size. A digest of the protocol: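 Viability of HSE-bla HeLa cells is measured with CellTiter-Glo in the wells already used for the reporter read. Compound exposure lasts 5 h at 37 C, and luminescence is read after 30 min at room temperature.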
Test [17] addresses Peroxisome proliferator-activated receptor gamma (Homo sapiens) (UniProt P37231). As to the kind of experiment: qHTS assay to identify small molecule antagonists of the peroxisome proliferator-activated receptor gamma (PPARg) signaling pathway (AID 743191; calls by dose curve; further: nearly all actives have a fitted effect of over 30% in size). The procedure, abridged: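 GeneBLAzer PPARg UAS-bla HEK293H cells carrying a UAS-driven beta-lactamase reporter were plated at 3000 cells/well, preincubated 5 h at 37C, then given compound for 17 h at 37C; LiveBLAzer B/G FRET substrate was read after 1 h at room temperature.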

The nature of test [18]: qHTS assay for small molecule activators of the heat shock response signaling pathway (AID 743210; active means well fitted activation curve with a large enough effect in the signal ratio in the repeat runs, with a control signal flat, not every such curve was filed as active; inconclusive means weak or mixed curves; the % refers to the signal ratio). The procedure, abridged:
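Heat shock element–beta-lactamase HeLa reporter cells; qHTS with compounds for 5 h at 37 C; detection by FRET substrate fluorescence after 2.5 h at RT.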

Test [19] is described as follows: qHTS assay to identify small molecule antagonists of the estrogen receptor alpha (ER-alpha) signaling pathway using the BG1 cell line (AID 743080; calls by dose curve;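 further: BG1 cells stimulated with 17beta-estradiol alongside compound; nearly all actives have a fitted effect of over 25% in size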). A digest of the protocol: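 Readout is ONE-Glo luminescence, taken 30 min at room temperature after reagent addition, preceded by a CellTiter-Fluor viability read; BG1-Luc-4E2 cells had received compound and 17beta-estradiol for 21.5 h at 37 C.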

Activity calls are given as the source filed them. Unless noted, the call rests on the fitted dose curve; in most records, active means well fitted curve in the direction sought with a large enough effect in the repeat runs; inconclusive means weak or mixed curves; inactive means no such curve, though single readings can be large; an effect the other way counts as inactive or inconclusive.

Chain of Aryl hydrocarbon receptor (Homo sapiens) (P35869 whole entry, looked up): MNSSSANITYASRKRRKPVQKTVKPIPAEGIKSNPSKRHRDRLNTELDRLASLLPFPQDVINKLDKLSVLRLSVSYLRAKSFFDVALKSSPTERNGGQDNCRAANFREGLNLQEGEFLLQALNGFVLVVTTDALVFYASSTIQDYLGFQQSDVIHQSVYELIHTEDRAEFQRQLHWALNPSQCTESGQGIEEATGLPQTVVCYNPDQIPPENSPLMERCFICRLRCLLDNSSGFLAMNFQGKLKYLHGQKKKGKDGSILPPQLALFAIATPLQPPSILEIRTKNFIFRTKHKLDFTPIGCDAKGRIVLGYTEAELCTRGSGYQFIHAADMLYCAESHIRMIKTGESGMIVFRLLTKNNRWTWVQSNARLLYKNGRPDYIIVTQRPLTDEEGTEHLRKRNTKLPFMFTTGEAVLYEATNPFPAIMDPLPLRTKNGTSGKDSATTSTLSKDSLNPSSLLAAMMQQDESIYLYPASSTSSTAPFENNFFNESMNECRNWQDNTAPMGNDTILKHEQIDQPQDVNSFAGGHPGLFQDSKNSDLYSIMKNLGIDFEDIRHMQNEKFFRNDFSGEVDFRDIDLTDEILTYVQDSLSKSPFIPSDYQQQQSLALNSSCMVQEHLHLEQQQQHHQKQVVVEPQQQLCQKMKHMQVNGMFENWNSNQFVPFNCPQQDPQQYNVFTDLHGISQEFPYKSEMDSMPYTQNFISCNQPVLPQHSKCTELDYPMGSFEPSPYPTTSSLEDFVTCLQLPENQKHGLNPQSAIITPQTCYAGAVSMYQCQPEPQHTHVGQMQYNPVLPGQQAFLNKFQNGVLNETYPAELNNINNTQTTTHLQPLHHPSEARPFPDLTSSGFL
Chain of Estrogen receptor (Homo sapiens) (P03372 whole entry, looked up): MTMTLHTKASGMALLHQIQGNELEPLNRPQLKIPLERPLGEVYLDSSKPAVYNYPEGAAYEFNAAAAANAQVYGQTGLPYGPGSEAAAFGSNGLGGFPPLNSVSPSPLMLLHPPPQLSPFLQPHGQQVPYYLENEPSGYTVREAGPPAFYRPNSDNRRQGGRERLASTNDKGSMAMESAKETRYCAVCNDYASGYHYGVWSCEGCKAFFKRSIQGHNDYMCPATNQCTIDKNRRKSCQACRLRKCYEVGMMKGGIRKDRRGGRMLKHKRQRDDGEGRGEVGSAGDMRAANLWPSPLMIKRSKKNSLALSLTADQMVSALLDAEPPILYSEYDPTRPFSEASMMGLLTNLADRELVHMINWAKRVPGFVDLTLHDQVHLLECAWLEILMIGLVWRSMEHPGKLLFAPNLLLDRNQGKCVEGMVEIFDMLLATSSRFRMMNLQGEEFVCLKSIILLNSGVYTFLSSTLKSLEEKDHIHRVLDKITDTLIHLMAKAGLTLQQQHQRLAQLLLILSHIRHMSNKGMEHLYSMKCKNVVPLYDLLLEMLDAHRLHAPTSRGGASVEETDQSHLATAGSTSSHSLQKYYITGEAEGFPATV

As for `O=Cc1c2ccccc2c(Cl)c2ccccc12`, the Potency result in test [1], in [2], in test [4], in test [5], in test [7] and in test [8] was “inactive” in each case. Further, the Potency result (in the test with Aromatase (Homo sapiens); in [9]; in test [10]; in test [11]; in test [13]; in test [15]) was “inactive” throughout. For the same compound, the Potency entry in [16] is “inactive”. Also, the call in [3] was inactive. For the same compound, the Potency in test [6] was 13.5 µM [inconclusive] (active); in [12], 9.53 µM (active); in test [14], 29.9 µM (active).

As to `O=C(/C=C/c1ccc(O)c(O)c1)O[C@@H]1C[C@@](OC(=O)/C=C/c2ccc(O)c(O)c2)(C(=O)O)C[C@@H](O)[C@@H]1O`, the Potency result in test [1], in test [2], in test [4], in test [5], in test [6] and in test [7] was “inactive” each time. For the same compound, the Potency entry (in [8]; with Aromatase (Homo sapiens); in [9]; in test [10]; in [11]; in test [12]) was “inactive” each time. Also, the Potency result in [17], in [13], in test [16] and in [18] was “inactive” each time. Besides, the outcome in [3] was inactive.

For `CCC(=O)C1CC(C(C)C)CC=C1C` (centres undefined), the Potency result in test [1], in [2], in test [4], in test [5], in test [6] and in test [7] was “inactive” each time. For the same compound, the Potency entry (in test [19]; in test [8]; in the test with Aromatase (Homo sapiens); in [9]; in test [10]; in [11]) was “inactive” in each case. In addition, the Potency entry in test [12], in [17], in [13], in test [14], in [15] and in test [16] was “inactive” in each case. Further, in test [18], the Potency entry was “inactive”. The result in test [3] was inactive.

Consider `C=CC(=O)[O-].C=CC(=O)[O-].[Zn+2]`, for which the Potency result in test [1], in [2], in [4], in test [5], in [6] and in test [7] was “inactive” each time. The Potency result (in [19]; in [8]; in the test with Aromatase (Homo sapiens); in test [9]; in test [10]; in [11]) was “inactive” throughout. The Potency result in test [12], in test [13], in test [15] and in test [16] was “inactive” in each case. Also, the compound was classed as inactive in [3].

With `CC(CO)CO`, the Potency result in test [1], in [2], in test [4], in test [5], in test [6] and in test [7] was “inactive” in each case. The Potency entry (in test [19]; in [8]; with Aromatase (Homo sapiens); in test [9]; in test [10]; in test [11]) was “inactive” throughout. In addition, the Potency entry in test [14], in [15], in test [16] and in test [18] was “inactive” in each case. Moreover, the outcome in test [3] was inactive.

Consider `CCOC(C)=O`, for which the Potency entry in test [1], in test [2], in test [4], in test [5], in test [6] and in test [7] was “inactive” throughout. In addition, the Potency entry (in test [19]; in [8]; with Aromatase (Homo sapiens); in test [9]; in [11]; in [12]) was “inactive” each time. In addition, the Potency result in [17], in test [13], in test [14], in test [15], in test [16] and in [18] was “inactive” in each case. Besides, the outcome in test [3] was inactive.

In the case of `C[C@@H](CN(C)C)CN1c2ccccc2Sc2ccccc21`, the Potency in test [1] is 4.03 µM (active); in test [2], 10.1 µM (active). Moreover, the call in test [3] was inactive. Moreover, the Potency entry in [4], in [5], in [6], in test [7], in test [19] and in test [8] was “inactive” each time. The Potency result (with Aromatase (Homo sapiens); in test [9]; in test [10]; in [11]; in test [12]; in test [15]) was “inactive” in each case. The Potency entry in test [16] and in test [18] was “inactive” each time.
